biological target: Hexose transporter 1 (Plasmodium falciparum) (UniProt O97467); experiment: ST_JUDE_LEISH: Cytotoxicity at 2uM final concentration against transgenic Leishmania Mexicana promastigotes LmPfHT that are glucose transport deficient and complemented with the Plasmodium falciparum hexose transporter. Activity is measured by DNA content using SYBR green in vitro; format: functional

Structure (SMILES)	inhibition
COc1ccc2nccc([C@@H](O)CN3CCC(NCc4cc5c(cc4F)SCC(=O)N5)CC3)c2n1	7.72%
CN1CCN(Cc2cccc(-c3ccc4c(Nc5cc(O)c(Cl)cc5F)ccnc4c3)c2)CC1	6.74%
Cc1cc(NC(=O)Nc2ccc(Oc3ccccc3)cc2)c2ccccc2n1	1.44%
O=C(Nc1ccc(CN2CCN(S(=O)(=O)c3ccc(Cl)s3)CC2)cc1)c1cccs1	7.45%
CC1CN(C(=O)c2sc3ccccc3c2Cl)CC(C)O1 (stereo not given)	0.96%
CCCCCCNC(=O)C1Cc2c([nH]c3ccc(C)cc23)C2(CCN(Cc3ccccc3)CC2)N1 (stereo not given)	0.07%
CCNc1cc(C(=O)N[C@@H](Cc2ccccc2)[C@H](O)CNC2CCC(C(C)(C)C)CC2)cc(N2CCCC2=O)c1 (stereo not given in full)	1.1%
Cc1nnnn1-c1ccc(C(=O)N2CCC3(CC2)CN(Cc2ccc(Cl)c(Cl)c2)C(=O)O3)cc1	8.51%
CC(=O)N1CCC(C(=O)Nc2ccc(-c3cccc(-c4nc5cccc(C)c5[nH]4)c3)cc2)CC1	0.21%
COCCNCc1ncsc1-c1ccc2c(Nc3ccc(Oc4ccccc4)cc3)ccnc2c1	1.15%
Cc1cc(-c2nc3cc(C(=N)N)ccc3[nH]2)c(C)cc1-c1nc2cc(C(=N)N)ccc2[nH]1	3.95%
CC(C)(C)OC(=O)C1CCCN(Cc2ccc(-c3cccc(-c4nc5ccccc5[nH]4)c3)cc2)C1 (stereo not given)	3.25%
COc1ccccc1-n1ccnc1SCC(=O)Nc1cc(C(F)(F)F)ccc1Cl	-0.64%
COc1ccc(CCNc2nc(N)c3cc(OC)c(OC)cc3n2)cc1	3.91%
COc1ccccc1Cn1ccnc1SCC(=O)Nc1cc(C(F)(F)F)ccc1Cl	-2.15%
O=C(Nc1ccc(OC2CCN(Cc3ccccc3)C2)c(Cl)c1)c1cccs1 (stereo not given)	1.06%
O=C(O)C1CC(=O)N(c2ccc(Cl)cc2)C1 (stereo not given)	-0.45%
O=C(Nc1cccc(C(F)(F)F)c1)c1cccc(S(=O)(=O)NCC2CCCN(CC3CCCCC3)C2)c1 (stereo not given)	0.12%
COc1cccc(NC(=O)Nc2ccc(Nc3nc(C)cc(N4CCCC4)n3)cc2)c1	1.07%
Fc1ccc(-c2cc(NCCCn3ccnc3)nc(-c3cccnc3)n2)cc1	0.82%

Structure (SMILES)	inhibition
CC(=O)COc1c(C2CCN(CCCCNC(=O)c3ccc(-c4ccc(C(F)(F)F)cc4)cc3)CC2)ccc2c1CCCC2	5.93%
N=C(N)NC(=O)Nc1ccc(Cl)c([N+](=O)[O-])c1	0.63%
Cc1cccc2nc(-c3ccc(-c4ccc(NC(=O)Nc5cccc(C#N)c5)cc4)s3)[nH]c12	6.92%
Nc1c(Cl)cc(C(O)CNCCCCCOCCc2ccccc2)cc1C(F)(F)F (stereo not given)	4.17%
COc1ccc2nccc([C@@H](O)CN3CCC(NC(=O)c4cc5c(Cl)cc(Cl)cc5[nH]4)CC3)c2c1	7.48%
Nc1nc(N)c2c(Cc3ccc(Br)cc3)cccc2n1	4.39%
CC(C)Nc1cc(C(=O)N[C@@H](Cc2ccccc2)[C@H](O)CNC2CCCCC2)cc(N2CCCCS2(=O)=O)c1	3.37%
CN(C)CCN(C)Cc1ccc(-c2ccc(NS(=O)(=O)c3cccc4cccnc34)cc2)cc1	9.32%
COc1ccc(NC(=O)[C@H](Cc2ccccc2)Nc2cc(C)nc(NCCOc3ccccc3)n2)cc1	2.78%
Cc1cc(C(=O)CN2C(=O)NC3(CCOc4ccccc43)C2=O)c(C)n1Cc1ccco1 (stereo not given)	4.77%
COc1ccc(Nc2nc(NC3CCN(C)CC3)cc(-c3ccc(OC)cc3)n2)cc1	2.61%
CCCN(Cc1nnc(-c2cccs2)o1)C(=O)CSc1nnnn1-c1cc(C)cc(C)c1	5.88%
COc1ccc(-c2ccc(NC(=O)c3cccc(Cl)c3)cc2)cc1CN(C)CCN(C)C	14.4%
Cc1ccc(NC(=O)c2ccc3ncccc3c2)cc1OC1CCN(Cc2ccc(F)cc2)CC1	3.46%
CN1CCN(Cc2ccc(-c3ccc4c(Nc5ccc(Cl)cc5F)ccnc4c3)o2)CC1	11.8%
COc1cccc(OC)c1CN1CCC(N(C)CCCCCCCCCN2CCC(OC(=O)Nc3ccccc3-c3ccccc3)CC2)CC1	108%
COc1ccc(-c2nc3c4ccccc4c4ccc(I)cc4c3[nH]2)cc1	2.48%
c1cc2[nH]c(CCCc3nc4cc(C5=N[C@H]6CCCC[C@H]6N5)ccc4[nH]3)nc2cc1C1=N[C@@H]2CCCC[C@@H]2N1	1.75%
CC(C)(CNCc1ccc(F)c(F)c1)c1nc(-c2ccnc(N)n2)c(-c2ccc(Cl)c(O)c2)[nH]1	1.07%
O=C(Cc1c[nH]cn1)Nc1ccc(-c2cccc(-c3nc4cc(F)ccc4[nH]3)c2)cc1	4.07%

biological target: Glucose transporter (Leishmania mexicana) (UniProt O61059); experiment: ST_JUDE_LEISH: Cytotoxicity at 2uM final concentration against transgenic Leishmania Mexicana promastigotes LmGT2 that are glucose transport deficient and complemented with the L. Mexicana glucose transporter 2. Activity is measured by DNA content using SYBR green in vitro; format: functional

Structure (SMILES)	inhibition
COc1ccc2nccc([C@@H](O)CN3CCC(NCc4cc5c(cc4F)SCC(=O)N5)CC3)c2n1	8.6%
CN1CCN(Cc2cccc(-c3ccc4c(Nc5cc(O)c(Cl)cc5F)ccnc4c3)c2)CC1	13%
Cc1cc(NC(=O)Nc2ccc(Oc3ccccc3)cc2)c2ccccc2n1	-0.34%
O=C(Nc1ccc(CN2CCN(S(=O)(=O)c3ccc(Cl)s3)CC2)cc1)c1cccs1	5.63%
CC1CN(C(=O)c2sc3ccccc3c2Cl)CC(C)O1 (stereo not given)	0.74%
CCCCCCNC(=O)C1Cc2c([nH]c3ccc(C)cc23)C2(CCN(Cc3ccccc3)CC2)N1 (stereo not given)	1.33%
CCNc1cc(C(=O)N[C@@H](Cc2ccccc2)[C@H](O)CNC2CCC(C(C)(C)C)CC2)cc(N2CCCC2=O)c1 (stereo not given in full)	-2.55%
Cc1nnnn1-c1ccc(C(=O)N2CCC3(CC2)CN(Cc2ccc(Cl)c(Cl)c2)C(=O)O3)cc1	6.87%
CC(=O)N1CCC(C(=O)Nc2ccc(-c3cccc(-c4nc5cccc(C)c5[nH]4)c3)cc2)CC1	0.44%
COCCNCc1ncsc1-c1ccc2c(Nc3ccc(Oc4ccccc4)cc3)ccnc2c1	2.26%
Cc1cc(-c2nc3cc(C(=N)N)ccc3[nH]2)c(C)cc1-c1nc2cc(C(=N)N)ccc2[nH]1	0.94%
CC(C)(C)OC(=O)C1CCCN(Cc2ccc(-c3cccc(-c4nc5ccccc5[nH]4)c3)cc2)C1 (stereo not given)	0.78%
COc1ccccc1-n1ccnc1SCC(=O)Nc1cc(C(F)(F)F)ccc1Cl	-1.83%
COc1ccc(CCNc2nc(N)c3cc(OC)c(OC)cc3n2)cc1	1.41%
COc1ccccc1Cn1ccnc1SCC(=O)Nc1cc(C(F)(F)F)ccc1Cl	-1.55%
O=C(Nc1ccc(OC2CCN(Cc3ccccc3)C2)c(Cl)c1)c1cccs1 (stereo not given)	1.66%
O=C(O)C1CC(=O)N(c2ccc(Cl)cc2)C1 (stereo not given)	-1.26%
O=C(Nc1cccc(C(F)(F)F)c1)c1cccc(S(=O)(=O)NCC2CCCN(CC3CCCCC3)C2)c1 (stereo not given)	-2.09%
COc1cccc(NC(=O)Nc2ccc(Nc3nc(C)cc(N4CCCC4)n3)cc2)c1	1.4%
Fc1ccc(-c2cc(NCCCn3ccnc3)nc(-c3cccnc3)n2)cc1	2.67%

Structure (SMILES)	inhibition
CC(=O)COc1c(C2CCN(CCCCNC(=O)c3ccc(-c4ccc(C(F)(F)F)cc4)cc3)CC2)ccc2c1CCCC2	0.59%
N=C(N)NC(=O)Nc1ccc(Cl)c([N+](=O)[O-])c1	0.37%
Cc1cccc2nc(-c3ccc(-c4ccc(NC(=O)Nc5cccc(C#N)c5)cc4)s3)[nH]c12	8.07%
Nc1c(Cl)cc(C(O)CNCCCCCOCCc2ccccc2)cc1C(F)(F)F (stereo not given)	-2.01%
COc1ccc2nccc([C@@H](O)CN3CCC(NC(=O)c4cc5c(Cl)cc(Cl)cc5[nH]4)CC3)c2c1	0.08%
Nc1nc(N)c2c(Cc3ccc(Br)cc3)cccc2n1	3.75%
CC(C)Nc1cc(C(=O)N[C@@H](Cc2ccccc2)[C@H](O)CNC2CCCCC2)cc(N2CCCCS2(=O)=O)c1	7.2%
CN(C)CCN(C)Cc1ccc(-c2ccc(NS(=O)(=O)c3cccc4cccnc34)cc2)cc1	3.58%
COc1ccc(NC(=O)[C@H](Cc2ccccc2)Nc2cc(C)nc(NCCOc3ccccc3)n2)cc1	2.55%
Cc1cc(C(=O)CN2C(=O)NC3(CCOc4ccccc43)C2=O)c(C)n1Cc1ccco1 (stereo not given)	3.86%
COc1ccc(Nc2nc(NC3CCN(C)CC3)cc(-c3ccc(OC)cc3)n2)cc1	2.87%
CCCN(Cc1nnc(-c2cccs2)o1)C(=O)CSc1nnnn1-c1cc(C)cc(C)c1	2.71%
COc1ccc(-c2ccc(NC(=O)c3cccc(Cl)c3)cc2)cc1CN(C)CCN(C)C	4.62%
Cc1ccc(NC(=O)c2ccc3ncccc3c2)cc1OC1CCN(Cc2ccc(F)cc2)CC1	5.46%
CN1CCN(Cc2ccc(-c3ccc4c(Nc5ccc(Cl)cc5F)ccnc4c3)o2)CC1	11.1%
COc1cccc(OC)c1CN1CCC(N(C)CCCCCCCCCN2CCC(OC(=O)Nc3ccccc3-c3ccccc3)CC2)CC1	111%
COc1ccc(-c2nc3c4ccccc4c4ccc(I)cc4c3[nH]2)cc1	2.32%
c1cc2[nH]c(CCCc3nc4cc(C5=N[C@H]6CCCC[C@H]6N5)ccc4[nH]3)nc2cc1C1=N[C@@H]2CCCC[C@@H]2N1	0.34%
CC(C)(CNCc1ccc(F)c(F)c1)c1nc(-c2ccnc(N)n2)c(-c2ccc(Cl)c(O)c2)[nH]1	2.56%
O=C(Cc1c[nH]cn1)Nc1ccc(-c2cccc(-c3nc4cc(F)ccc4[nH]3)c2)cc1	2.01%

From ChEMBL document CHEMBL3433997, “St. Jude Leishmania screening dataset” (2016)
